p53ts 32C tox = p53ts cell cytotoxicity, permissive temperature; Potency, µM (top dose mostly 46.1 µM), most hits filed as cytotoxic; AID 924; H1299-p53A138V at 32C, ATP luminescence viability, 24 h; 130,000 compounds, 0.93% hits; further: nearly all actives have a fitted effect of over 55% in size
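H1299-p53 A138V cells (temperature-sensitive p53) exposed 24 h to up to 46 uM compound at 32C, where p53 is wild-type in conformation. Viability read as ATP luminescence and normalised to DMSO and 100 uM tamoxifen. AC50 fitted with the Hill equation.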
p53ts 39C tox = cytotoxicity in p53ts cells at nonpermissive temperature; H1299-p53A138V viability at 39C, ATP luminescence, 24 h; Potency, µM (top dose mostly 46.1 µM), hits mostly cytotoxic; 130,000 compounds, 1.5% hits; AID 902; further: nearly all actives have a fitted effect of over 55% in size
IkB signaling = inhibitors of IkB signaling in ABC-DLBCL cells. 110,000 compounds, 0.04% hits. Potency, µM (highest dose often 57.1 µM). AID 445. ABC-DLBCL IkBa-CBG/CBR dual luciferase ratio, 4 h; response scale: scaled: untreated 0%, proteasome inhibitor 100%; active means well fitted curve in the direction sought with a large enough effect in the signal ratio, not every such curve was filed as active; inconclusive means small, poorly fitted or top-dose-only effect, or a change in a side signal; the % refers to the signal ratio;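 further: the direction sought is a rising ratio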
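Luminescence ratio of IκBα-fused green versus native red beetle luciferase in OCI-Ly3 cells, 4 h post-doxycycline with compound; red signal alone, scaled from basal (0%) to zero light (-100%), flagged nonspecific or cytotoxic effects.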
CRE Fsk mod = alters forskolin-stimulated CRE reporter signaling in CHO cells | 71,000 compounds, 2.5% hits | Potency, µM (top dose mostly 38.2 µM), usual class: activators | AID 662 | CHO CRE-bla reporter (cAMP response element driving beta-lactamase), forskolin EC10, beta-lactamase ratio; active means well fitted activation curve with a large enough effect in the signal ratio, with a control signal flat, not every such curve was filed as active; inconclusive means small, poorly fitted or top-dose-only effect, or effect the other way, or a change in a side signal; the % refers to the signal ratio
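Modulation of forskolin signalling: compounds in titration series added with EC10 NKH 477 to CHO cells carrying a CRE-driven beta-lactamase reporter, 3 h, 37C. CCF4 FRET ratio (460/530 nm, ex 405 nm) gives %activity and AC50.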
Imprint erasure = induces erasure of genomic imprints in mouse ES cells; mouse ES Peg3-LacZ reporter, beta-gal luminescence, 40 h; Potency, µM (doses to about 60.7 µM), actives largely listed as activators; 110,000 compounds, 0.02% hits; AID 1948
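Gelatin-coated wells received 300 freshly trypsinized female ES cells with a Peg3LacZ-Neo reporter on the maternal allele, then incubated 40 hours at 37C. BetaGlo was added for 5 minutes at room temperature before a single luminescence read.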
Hits are given with their value; 0 = inactive; ? = inconclusive; - = no result given; [ ] = another dose, or the depositor's remark. Only some compounds are listed: those with a hit (about 3% of all), similar ones and a draw of the others. Unless noted, the call rests on the fitted dose curve; in most records, active means well fitted curve in the direction sought with a large enough effect; inconclusive means small, poorly fitted or top-dose-only effect, or another doubt; inactive means no such curve, though single readings can be large; an effect the other way counts as inactive or inconclusive.

SMILES	p53ts 32C tox	p53ts 39C tox	IkB signaling	CRE Fsk mod	Imprint erasure
Cc1ccc(Nc2nc(N3CCOCC3)nc(N3CCOCC3)n2)cc1	0	0	0	0	0
CCOC(=O)c1c(C)[nH]c2cc(Br)c(O)cc12	0	0	0	10µM	0
CCn1c(CNC(=O)c2ccc(OC)cc2)nnc1SCC(=O)Nc1ccc(F)cc1	0	0	0	-	0[10.9 µM]
O=c1c(-c2ccc(F)cc2)nc2cnc(N3CCOCC3)nc2n1C1CC1	0	0	0[11.4 µM]	5µM	?
O=C(c1cc(-c2cccc(O)c2)on1)N1CCOCC1	10µM	?	0	0	0
CCC(C(=O)NC1CCCCC1)n1c(SCc2cccc(C)c2)nc2ccncc21 (centres undefined)	13µM	10µM	0	-	0[10.9 µM]
CCN(CC)CCC[C@H](C)Nc1c2ccc(Cl)cc2nc2ccc(OC)cc12	5.01µM	10µM	?	?	0
Cc1oc2ccc(O)c(CN3CCCC3)c2c1C(=O)Nc1cccc(Cl)c1C	0	0	0	-	0[10.9 µM]
COc1ccccc1N1CCN(C(=O)Cn2c(=O)n3nc(-c4cccc(C)c4)nc3c3ccccc32)CC1	0	0	0	-	0[10.9 µM]
CC(C)(C)CC(C)(C)c1ccc(O)c(C[N+](C)(C)[O-])c1	0[9.22 µM]	0[9.22 µM]	0[11.4 µM]	0[7.6 µM]	0[10.9 µM]
CCOc1cc2[nH]c(=O)n(CCCCC(=O)N3CCN(c4ccc(OC)cc4)CC3)c(=O)c2cc1OCC	0	0	0	-	0[10.9 µM]
CCN1CCN(c2c(S(=O)(=O)c3ccc(C)c(C)c3)cnc3cc(OC)c(OC)cc23)CC1	0	0	?	-	0[10.9 µM]
CC(=O)COc1ccc2c3c(c(=O)oc2c1)CCCC3	0	0	0	15.8µM	0
COCCn1c(C)cc(C(=O)CSc2nnc(C)s2)c1C	13µM	13µM	0	0	0
O=C(C1CCN(c2ncnc3c2nc2n3CCCCC2)CC1)N1CCN(c2cccc(Cl)c2)CC1	0	-	-	-	-
COc1cc(-c2nn3c(Cc4ccccc4)nnc3s2)cc(OC)c1OC	0	0	0	0.79µM	0
CCCNC(=O)c1c(N)n(-c2cccc(OC)c2)c2nc3ccccc3nc12	0	0	?	?	0
Cc1cccc(-c2nc(Cn3c(SCc4cccc(C(F)(F)F)c4)nc4ccncc43)c(C)o2)c1	0	10µM	0	-	0[10.9 µM]
O=C(CCc1nc2cccnc2n1Cc1ccccc1)NCc1cccc(Cl)c1	0	0	0	-	0[10.9 µM]
COc1ccccc1-n1c(N)c(C(=O)NCC2CCCO2)c2nc3ccccc3nc21 (centres undefined)	0	0	-	-	-
COc1ccc(CNC(=O)c2cnc3sc4cc(OC)ccc4n3c2=O)cc1	0	0	0	-	0[10.9 µM]
Cc1[nH]c2ccccc2c1C1(O)C(=O)N(Cc2ccccc2)c2ccc(Cl)cc21 (centres undefined)	0	?	?	-	0[10.9 µM]
COc1cc(-c2nn3c(-c4ccccc4)nnc3s2)cc(OC)c1OC	0	0	0	4µM	0
COc1ccc(CCNC(=O)c2nc(SCc3ccccc3F)ncc2Cl)cc1OC	0	0	0	-	0[10.9 µM]
CC(C)C1N=C2c3ccccc3N=C(SCc3cc(=O)n4cc(Cl)ccc4n3)N2C1=O (centres undefined)	0	0	0	1.26µM	0
SMILES	p53ts 32C tox	p53ts 39C tox	IkB signaling	CRE Fsk mod	Imprint erasure
Nc1c(C(=O)NCCN2CCOCC2)c2nc3ccccc3nc2n1-c1cccc(F)c1	0	0	0	7.9µM	0
Cc1cc(C)n2nc(SCC(=O)Nc3ccc(F)cc3)nc2n1	0	0	0	5µM	0
Cc1ccc(C)c(NC(=O)C(=O)NCCc2csc3nc(-c4ccccc4C)nn23)c1	?	?	?	-	0[10.9 µM]
O=c1c(-c2cccs2)nc2cnc(N3CCNCC3)nc2n1-c1ccccc1	0	0	0[11.4 µM]	?	-
Cc1ccc(C(=O)/C=C2\NCCNC2=O)cc1	12.6µM	?	-	-	-
COc1cc(-c2nc(SCC(=O)Nc3ccc(C)cc3)c(-c3ccc(F)cc3)[nH]2)cc(OC)c1OC	0	0	?	-	0[10.9 µM]
COc1ccc(-c2cc(C(=O)N3CCOCC3)no2)cc1OC	0	0	0	0	0
CCc1ccc(OCC(=O)Nc2ncn[nH]2)c(Br)c1	1.58µM	1.58µM	0	-	0[10.9 µM]
CCc1ccccc1NC(=O)Cn1c(=O)n(CCc2ccccc2)c(=O)c2sc3ccccc3c21	0	10µM	0	-	0[10.9 µM]
O=C(/C=C\c1ccc(O)c(O)c1)OCCc1ccccc1	?	?	0	0	-
COc1ccc(-c2cc(C(F)(F)F)nc(S(C)(=O)=O)n2)cc1	?	20µM	0	-	0[10.9 µM]
COCCCNC(=O)c1c(N)n(-c2cccc(S(N)(=O)=O)c2)c2nc3ccccc3nc12	0	0	0	13µM	0
O=c1[nH]c(SCc2ccc(F)cc2)nc2c1cnn2-c1ccc(F)cc1	0	0	0	4µM	0
CC1CCN(c2nc3ccc(C(=O)NCc4ccc(Cl)cc4)cc3s2)CC1	0	0	?	-	0[10.9 µM]
COc1ccc(-c2cc(C(=O)Oc3ccc(Br)cc3)c3ccccc3n2)cc1	?	13µM	0	-	0[10.9 µM]
O=C(Cn1c(=O)c2sccc2n(CC(=O)Nc2ccc(Cl)cc2Cl)c1=O)NCCc1ccccc1	0	0	0	-	0[10.9 µM]
CN1CCc2c(sc(/N=C/c3ccco3)c2C(N)=O)C1	0	0	0	?	0
C=CCc1c(C)nc2nc(SCC(=O)Nc3cccc(Cl)c3)nn2c1C	0	?	?	-	0[10.9 µM]
O=C(C1CCCN(S(=O)(=O)c2cccc3nsnc23)C1)N1CCN(c2ccccc2)CC1 (centres undefined)	0	0	?	-	0[10.9 µM]
COc1ccc(-c2noc(CNC(=O)c3ccco3)n2)cc1	0	0	0	-	0[10.9 µM]
CCn1c2ccccc2c2cc(CN3CCN(Cc4ccc(OC)c(OC)c4)CC3)ccc21	0	25µM	?	-	0[10.9 µM]
Oc1cccc2ccc(Nc3ccccn3)nc12	15.8µM	10µM	-	-	-
COc1cc(C2=NOC(C(=O)N3CCCCCC3)C2)cc(OC)c1OC (centres undefined)	0	0	0	?	0
O[C@@H]1CC[C@H]2Cc3ccccc3N=C21	-	-	0[11.4 µM]	0	-
Cc1ccc(NS(=O)(=O)c2ccc3[nH]c4c(c3c2)CCCCCC4)cc1	0	?	0	-	0[10.9 µM]
SMILES	p53ts 32C tox	p53ts 39C tox	IkB signaling	CRE Fsk mod	Imprint erasure
CCn1c(=O)c(C(=O)NCc2ccc(OC)cc2)c(O)c2ccccc21	0	0	0	?	0
CCCSc1nc2c(cnn2-c2ccccc2)c(=O)[nH]1	0	0	0	0	0
COc1ccc(C(=O)Nc2cc(OC)nc(OC)n2)cc1	16µM	10µM	-	-	-
CN1CCc2c(sc(/N=C/c3cccs3)c2C(N)=O)C1	0	0	0	10µM	0
O=c1[nH]c(=O)n(C2CCCCCC2)c(O)c1C=NCc1ccc(F)cc1	0	0	?	13µM	0
CN1CCN(C(=O)c2cc(-c3ccc(O)cc3)on2)CC1	0	0	0	0	0

Bioassay records from PubChem.
